According to PubChem BioAssay (EPA / NIEHS):
The source made the active and inactive calls. Rule for the calls: active = hit-call score of the fitted dose curve at least 0.9, where 1 is the maximum; inactive = score below 0.9.

Test: CCTE_Shafer_MEA_dev_network_spike_number: CCTE's Neural Network Formation Assay for Number of Network Spikes, Shafer Lab (AID 2284048);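 note: synchronized bursts across electrodes counted on days 5 7 9 12 and integrated as AUC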;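 for AC50: fit as a loss of signal meaning fewer network spikes than DMSO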
Description: CCTE_Shafer_MEA_dev assay is conducted using Axion Biosystems 48 well microelectrode array (MEA) plates and Maestro recording system. Each well of the MEA plate contains a grid of 16 microelectrodes embedded in the culture surface. Electrically active cells, such as neurons, can be cultured over the electrodes, and electrical activity in these cells can be recorded extracellularly. The spontaneous firing of neurons is captured from each electrode on a microsecond timescale providing both temporally and spatially precise data. […] The CCTE_Shafer_MEA_dev assay uses primary cultures of rat cortical neurons. Recordings are made on days post-plating 5, 7, 9 and 12. As these cultures mature over time, neural networks develop functional activity and form cohesive networks in which electrical activity can be highly coordinated. CCTE_Shafer_MEA_dev_network_spike_number is 1 of 19 assay components of the CCTE_Shafer_MEA_dev assay. It measures the number of network spikes (temporally-clustered groups of action potential firing across multiple electrodes) during a recording in a microelectrode array (MEA) using Axion Biosystems Maestro 768 channel amplifier with the AxIS adaptive spike detector. To collapse across multiple recordings made on days post-plating 5, 7, 9 and 12, the trapezoidal area-under-the-curve of the component is calculated.Data from the assay component CCTE_Shafer_MEA_dev_network_spike_number was analyzed into 1 assay endpoint. This assay endpoint, CCTE_Shafer_MEA_dev_network_spike_number, was analyzed in the negative analysis fitting direction relative to DMSO as the negative control and baseline of activity. Using a type of functional reporter, gain or loss-of-signal activity can be used to understand electrical activity.
On the day prior to culture, each well was coated thoroughly with 150 uL of 0.05% polyethyleneimine (PEI, Sigma Cat P3143) in 50 mM HEPES (Sigma Cat H7523) at a pH of 8. The plate was incubated at 37C for one hour. PEI was rinsed out with 500 uL of sterile water three times. Plates were stored at 4C until the day of culture. This culture was plated at a seeding density of 1.5 x 10^5 cells/well on a 48-well MEA plate, prepared as described above. Cells were administered via a 25 uL media/laminin ([…]; Sigma Cat L2020-1MG) drop directly onto the microelectrode array, as adding the cells with the laminin results in better attachment than pre-coating with laminin. After 2 hours, an additional 475 uL of cortical media was added and the cells returned to the incubator. Exposure starts at day 0 of plating and is continued over twelve days of network development until the experiment is terminated. Cells are fed with fresh medium on DIV 5 and 9, following the recordings on those days. The entire volume of media in the well is exchanged and any vehicle or compound treatment is renewed. Complete details are found in OP-NHEERL/ISTD/SBB/TJS/2015-03-r0 (available on request, email shafer.tim@epa.gov). Measurement of the electrical activity is non-invasive, and recordings can be made from the same plate over multiple different days of the culture. In cortical neurons, this allows for the measurement of extracellular action potentials over the period during which networks form in the MEA plate.

outcome, inactive:
O=CC(F)(F)C(F)(F)C(F)(F)F
COC(=O)C(F)(F)C(F)(F)C(F)(F)C(F)(F)C(F)(F)F
OCC(F)(F)C(F)(F)C(F)(F)C(F)(F)C(F)(F)C(F)(F)C(F)(F)C(F)(F)C(F)(F)C(F)(F)C(F)(F)F
NC(C(F)(F)F)C(F)(F)F
O=C(OC(=O)C(F)(F)C(F)(F)F)C(F)(F)C(F)(F)F
O=C(CC(=O)C(F)(F)C(F)(F)C(F)(F)F)c1cccs1
O=C1NS(=O)(=O)c2ccccc21
COC(=O)C(F)(F)C(F)(F)C(F)(F)F
C=CC(F)(F)C(F)(F)C(F)(F)C(F)(F)F
O=P(O)(O)CCC(F)(F)C(F)(F)C(F)(F)C(F)(F)C(F)(F)C(F)(F)F
FC(F)=C(F)C(F)(F)C(F)(F)C(F)(F)C(F)F
O=C(O)C(F)(F)OC(F)(F)C(F)(F)OC(F)(F)C(F)(F)OC(F)(F)C(F)(F)C(F)(F)C(F)(F)F
CN(CCO)S(=O)(=O)C(F)(F)C(F)(F)C(F)(F)C(F)(F)C(F)(F)C(F)(F)C(F)(F)C(F)(F)F
CC(=O)Nc1ccc(O)cc1
CN(C)CCOC(c1ccccc1)c1ccccc1
O=CC(F)(F)C(F)(F)C(F)(F)C(F)F
O=C(C=C(O)C(F)(F)F)C(F)(F)F
O=C(F)C(F)(F)C(F)(F)C(F)(F)C(F)F
FCOC(C(F)(F)F)C(F)(F)F
O=C(O)CCC(F)(F)C(F)(F)C(F)(F)C(F)(F)C(F)(F)F
O=C(F)C(F)(F)C(F)(F)C(F)(F)C(=O)F

AC50, active:
Nc1ccn([C@@H]2O[C@H](CO)[C@@H](O)C2O)c(=O)n1 (stereo partly specified) 125 nM
CC(C)c1c(C(=O)Nc2ccccc2)c(-c2ccccc2)c(-c2ccc(F)cc2)n1CC[C@@H](O)C[C@@H](O)CC(=O)O 5.74 nM
CN(Cc1cnc2nc(N)nc(N)c2n1)c1ccc(C(=O)N[C@@H](CCC(=O)O)C(=O)O)cc1 25.8 nM
O=P(O)(O)CCC(F)(F)C(F)(F)C(F)(F)C(F)(F)C(F)(F)C(F)(F)C(F)(F)C(F)(F)F 4290 nM
O=C(CCCN1CCC(O)(c2ccc(Cl)cc2)CC1)c1ccc(F)cc1 568 nM
